# Values joined by “and” are separate entries in the source; they are usually repeats but may differ in a detail not shown here. Equal values may be shown once. This is part of a sample that, as a whole, favours compounds with a hit. Of some 83,000 tested, about 20% had one in any assay.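 The test compound was applied at a single concentration to cells in 96-well plates for 48 hours, and percent growth was recorded.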 Active and inactive are the calls of the source. The calls were made as follows: active = growth percent below 10; inactive = the rest.
# Test system: NCI-H522 lung
# Assay: NCI-60 one-dose screen, 48 h (100 = growth as untreated, 0 = no growth, -100 = all killed)
# Details: 10 µM unless noted
row,Compound,growth
1,Cc1c(Cl)cc(Cl)c(N)c1Cl,97.4% (inactive)
2,O=c1ccn2c(n1)OC1CC2OC1COC(c1ccccc1)(c1ccccc1)c1ccccc1 (stereo not given),60.7% [100 µM] (inactive)
3,Oc1ccc(O)c(-c2ccccc2)c1,-68.3% (active)
4,CCOCCC(=O)O,102% (inactive)
5,CCOC(=O)NC(N)=O,89.4% (inactive) and 103% (inactive)
6,CCCCC/C(C)=N\NC(N)=S,89.3% (inactive)
7,COc1cc2c(cc1O)C(=O)CCCC2,70.6% (inactive)
8,O=C1C=CC[C@H](/C=C/c2ccccc2)O1,13.9% (inactive) and 47.5% (inactive)
9,NC1=NC(c2ccccc2)N=C(Nc2ccccc2)N1 (stereo not given),83.8% (inactive) and 110% (inactive)
10,CSc1nc(N)c(N)c(N)n1,70.1% (inactive)
11,CS/C(=C\c1ccc(C(=O)c2ccc(C)cc2)n1C)S(C)=O (stereo not given),6.15% [100 µM] (active)
12,CCN(C)c1ccccc1,99.5% (inactive)
13,Cc1cnc(N)s1,77.9% (inactive)
14,COC(=O)c1nc(=S)[nH]c(C(=O)OC)c1C(=O)c1ccccc1,103% (inactive)
15,CC(=O)c1cc2ccccc2o1,84.1% (inactive)
16,OCCCc1ccccc1,110% (inactive)
17,CCC/C(=N/NC(N)=O)c1ccco1,76.3% (inactive)
18,O=C1C(=O)c2ccccc2C(O)=C1CC=C(Cl)Cl,43.7% (inactive) and 42.1% (inactive)
19,CCC(=O)Oc1ccc(OCc2ccccc2)cc1,88.3% (inactive) and 77% (inactive)
20,O=C(OCc1ccccc1)c1ccccc1,111% (inactive) and 79.6% (inactive)
